Measured values as given in ChEMBL document CHEMBL4513216, “Probing the Open Global Health Chemical Diversity Library for Multistage-Active Starting Points for Next-Generation Antimalarials” (ACS Infect Dis, 2020).
Out of some 69,000 compounds screened, about 8,600 (12%) showed an effect of 50% or more. The entries come from a sample that favours strong results as a whole.

What follows are compounds tested on Plasmodium berghei (assay: Screen against P. berghei liver stage (PbLuc), transformed with Luciferase, at 10uM). Settings: tested at 10 uM.
Format: functional, HepG2

| SMILES | INHIBITION [%] |
| --- | --- |
| CCC(NC(=O)C1CCN(S(C)(=O)=O)CC1)c1ccc(OC)cc1 (centres undefined) | 73.6 |
| c1cc(COC[C@@H]2CCC[C@@]23CNCCO3)ccn1 | 68.2 |
| Cn1nc(Cn2cccn2)c2c1CN(C1CCOCC1)C2 | 44.2 |
| CC(Nc1ccc(C(F)(F)F)cc1C#N)c1cccc(S(N)(=O)=O)c1 (centres undefined) | 28.6 |
| Cc1ccc(N(C)[C@@H]2CC[C@@H]3CN(C(=O)CC4CCOCC4)C[C@@H]32)nn1 | -16 |
| CN1CCOC(CNC(=O)CCCOc2cccc(F)c2)C1 (centres undefined) | -5.2 |
| Cc1nc(CN(C)C2CCN(CCCOc3ccccc3)C2)no1 (centres undefined) | 31.9 |
| CC(Oc1cc(Cl)cc(Cl)c1)C(=O)NCCS(N)(=O)=O (centres undefined) | 34.7 |
| Cc1nc(N(C)C)ncc1C(=O)NCCCn1nccc1C1CC1 | 27.5 |
| CC(C)N1CCCC1c1cc(CO)[nH]n1 (centres undefined) | 9.585 |
| Cc1cccc(CN2CCOCC2c2[nH]ncc2C)n1 (centres undefined) | 31.9 |
| O=C(CSc1ccc2c(c1)OCCO2)NS(=O)(=O)c1cc(F)ccc1F | 27.6 |
| O=C1CC2(CCSC2)C(=O)N1Cc1coc(-c2cccc(F)c2)n1 (centres undefined) | 3.03 |
| CN1CCCC[C@@H]2[C@H]1[C@@H](c1ccccc1)CCN2C(=O)c1ccncc1 | -4.51 |
| Cc1c(NC(=O)c2ncn[nH]2)cccc1C(=O)NC(C)(C)C | 59.5 |
| Cc1ccc2c(c1)OC(C)CN2C(=O)CCc1cscn1 (centres undefined) | 9.04 |
| Cc1ncccc1NC(=O)[C@@H]1C[C@@H]2CCN(Cc3cccs3)C[C@H]2O1 | 8.93 |
| CN(C)c1cnn(CC(=O)N2CCN(Cc3cccs3)CC2)c(=O)c1 | 65.7 |
| CC1CCCCN1C(=O)CCc1nnc(-c2ccccc2)o1 (centres undefined) | 51.5 |
| CC(CCN1CCOCC1)NC(=O)c1cccc(C(F)(F)F)c1F (centres undefined) | 35 |
| CN(C)c1ncc(-c2cccc(F)c2)c(C2CNCCO2)n1 (centres undefined) | 8.72 |
| COc1cccc(-n2cc3[nH]c(=O)n(C(C)C)n3c2=O)c1 | -34 |
| Cc1ccc(S(=O)(=O)Nc2ccc(-n3cccc3C(=O)O)c(C)c2)s1 | -3.16 |
| CCS(=O)(=O)N1CCC[C@]2(C(=O)N(C)C)CN(c3ccccn3)C[C@@H]2C1 | 4.92 |
| CN1CCC(N(C)CCC(=O)N2CCC(Oc3ccc(Cl)cc3)CC2)C1 (centres undefined) | 67.4 |
| Cc1nn(CC(C)C)c(C)c1CC(=O)N1CCCC(NS(C)(=O)=O)C1 (centres undefined) | 17.1 |
| Cc1cccc(C)c1OCCNC(=O)CN1CCN(C)CC1C (centres undefined) | -17.7 |

| SMILES | INHIBITION [%] |
| --- | --- |
| CN1[C@H](CN2CCCC2)C[C@@H]2CN(C(=O)c3cccn3C)CC[C@@H]21 | 14.1 |
| CC(C)(C)C(O)CN1CCN(C(=O)c2ccc3c(c2)COC3)CC1 (centres undefined) | 31.8 |
| CCn1nc(CC(C)C)cc1C(=O)N1CC[C@@H](O)C1 | 26.8 |
| Cc1noc([C@H]2COC[C@H]3CN(C(=O)Cc4ccsc4)C[C@H]32)n1 | -32 |
| COCCN(Cc1noc(-c2ccc(OC)cc2)n1)C1CC1 | 15.5 |
| CCOc1ccc2nc(CN3CCOC(CN)C3)ccc2c1 (centres undefined) | 24.8 |
| O=C(c1cncs1)N1CCOCC(Cc2ccncn2)C1 (centres undefined) | 11.235 |
| CC(C)C1CN(c2cccc(C#N)n2)CCCN1Cc1ccc(F)cc1 (centres undefined) | 68.5 |
| CNC(=O)c1cc2c(nc1NCC(C)C)CCN(S(C)(=O)=O)CC2 | -26.1 |
| CC(C)CNc1cc(-c2c[nH]nc2C2CCN(C(=O)C3CC3)C2)ccn1 (centres undefined) | 86 |
| CC(=O)NCC(=O)N1Cc2cc(-c3cc[nH]n3)ccc2C1c1cnco1 (centres undefined) | 71.8 |
| CCOCC(=O)N1Cc2[nH]nc(COCC3CC3)c2C1 | 2.4 |
| Cc1nn(C)cc1Cn1c(=O)cnc2ccccc21 | 43.4 |
| NC(=O)C1(Cc2ccc(-c3ccccc3)cc2)CCCNC1 (centres undefined) | -0.232 |
| CC(C)N(C(=O)Cn1nnnc1CCc1ccccc1)C(C)C | 37.7 |
| COCC(=O)N1CCC(c2cc(N(C)C)cc(C)n2)CC1 | 44.3 |
| O=C(N1CCCO1)[C@@]12CCO[C@@H]1CCN(Cc1ccsc1)C2 | 14.5 |
| CS(=O)(=O)NCCCNC(=O)c1cccc(-n2cccc2)c1 | 13.4 |
| COC(=O)CNC(=O)c1nc(Br)sc1C(C)C | 45.3 |
| CCOCC(=O)N1CC[C@H]2O[C@@H](C)C[C@H]2C1 | 5.44 |
| Cc1cc(CN2CCN(C(=O)CCc3ccco3)CC2)on1 | 14 |
| Nc1ncccc1CN1CCOCC1CC(=O)NCc1ccccn1 (centres undefined) | 47.6 |
| Cc1cc(C2CCCCN2C(=O)c2ccsc2)nc2nccn12 (centres undefined) | 71.3 |
| Cc1ccccc1OCCCC(=O)NCC1CN(C)CCO1 (centres undefined) | 22.265 |
| O=C(N[C@@H]1CCC[C@@H](N2CCOCC2)[C@@H]1O)c1ncccn1 | 36.4 |
| Cc1cnccc1CNCc1ccc(OC23CCCN(CC2)C3)cc1 (centres undefined) | 21.525 |
| O=c1[nH]nc2c(S(=O)(=O)N3CCCCC3)cccn12 | 51 |
